A short description of test [1]: RCMB18 cell growth, single agent and combined, cisplatin and BGB IC40 combos (AID 1671462).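 Note: cells exposed to compound for four days.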 The conditions noted are these: RCMB18 medulloblastoma cells, stronger effect = higher value.
The nature of test [2]: CRL1545 cell growth, single agent and combined, cisplatin and BGB IC20 combos (AID 1671464).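 Note: cells exposed to compound for 96 hours before readout; 0% = vehicle DMSO and 100% = high DMSO killing control.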 The conditions noted are these: CRL1545 osteosarcoma cells, stronger effect = higher value.
Test [3] in a line: compounds altering circadian rhythm period length – cell-based, LOPAC library, luminescence reporter (AID 2774; call rule not given here;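 note: values are relative to mean of DMSO wells on each plate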). The conditions noted are these: circadian reporter cells, at 7 µM, actives lie on both sides.
Test [4] is described as follows: growth inhibition, single agent or in combination, cell-based, chromothripsis tumors, cisplatin or BGB combos (AID 1671449).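 Note: cells exposed for 96 hours; 0% = vehicle DMSO and 100% = killing by high DMSO.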 The conditions noted are these: LFS_MB_P medulloblastoma cells.
Test [5] in a line: growth inhibition, single agent and combos, cell-based, chromothripsis tumors, cisplatin or BGB combos (AID 1671450).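 Note: cells exposed to compound for four days; 0% = vehicle DMSO and 100% = cell killing by high DMSO.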 The conditions noted are these: HDN33 neuroblastoma cells, stronger effect = higher value.
Test [6] is described as follows: growth inhibition, single agents and combos, ICB984, cell-based, cisplatin or BGB combos, synergistic combos for chromothripsis tumors (AID 1671451; call rule not given here;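 note: cells exposed for 96 hours before readout; 0% = vehicle DMSO and 100% = killing by high DMSO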). The note with it: ICB984 medulloblastoma cells, drug combinations, stronger effect = higher value.
Test [7] in a line: growth inhibition, single agents and combos, LFS_MB_1R, cell-based, cisplatin or BGB combos, synergistic combos for chromothripsis tumors (AID 1671452).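 Note: cells exposed for 96 hours before readout.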 The conditions noted are these: LFS_MB_1R medulloblastoma cells, stronger effect = higher value.
A short description of test [8]: growth inhibition, single agents and combos, HTB85, cell-based, BGB or cisplatin IC20 combos, synergistic combos for chromothripsis tumors (AID 1671453).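 Note: cells exposed for 96 hours before readout; 0% = vehicle DMSO and 100% = high DMSO killing control.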 The note with it: HTB85 osteosarcoma cells, drug combinations, stronger effect = higher value.
A short description of test [9]: growth inhibition, single agents and combos, CRL2098, cell-based, BGB or cisplatin IC20 combos, synergistic combos for chromothripsis tumors (AID 1671454).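 Note: cells exposed for 96 h before readout; 0% = vehicle DMSO and 100% = killing by high DMSO.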 The note with it: CRL2098 osteosarcoma cells, drug combinations, stronger effect = higher value.
A short description of test [10]: growth inhibition, single agents and combos, HD-MB03, cell-based, BGB or cisplatin IC20 combos, synergistic combos for chromothripsis tumors (AID 1671455; in the data active = inhibition above about 83%;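 note: 0% = vehicle DMSO and 100% = high DMSO as cytotoxic control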). The conditions noted are these: HD-MB03 medulloblastoma cells, stronger effect = higher value.
Test [11] in a line: growth inhibition, single agents and combos, UWB1.289, cell-based, BGB or cisplatin combos, synergistic combos for chromothripsis tumors (AID 1671456).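 Note: cells exposed to compound for four days; 0% = vehicle DMSO and 100% = killing by high DMSO.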 The note with it: UWB1.289 ovarian carcinoma cells, stronger effect = higher value.
Test [12] can be described thus: growth inhibition, single agents and combos, LFS_MB_2R, cell-based, cisplatin combos, synergistic combos for chromothripsis tumors (AID 1671457).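 Note: cells exposed to compound for four days before readout.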 The conditions noted are these: LFS_MB_2R medulloblastoma cells, stronger effect = higher value.
The nature of test [13]: growth inhibition, MDA-MB-436, cell-based, BGB or cisplatin combos, synergistic combos for chromothripsis tumors (AID 1671458; call rule not given here;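 note: cells exposed for 96 hours; 0% = vehicle DMSO and 100% = killing by high DMSO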). The conditions noted are these: MDA-MB-436 breast carcinoma growth inhibition, drug combinations, stronger effect = higher value.
Test [14] can be described thus: UWB1.289_BRCA1 ovarian cancer growth, cell-based, BGB or cisplatin combinations (AID 1671459). The note with it: UWB1.289 BRCA1 ovarian carcinoma, drug combinations, stronger effect = higher value.
The nature of test [15]: drug combination toxicity in non-malignant astrocytes – cell-based, BGB or cisplatin IC20 combos, cytotoxicity control for chromothriptic childhood tumor combination screen (AID 1671460).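 Note: cells exposed to compounds for 96 hours before viability readout; 0% = vehicle and 100% = killing control.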 The conditions noted are these: Human astrocytes, viability inhibition, drug combinations, at 0.5 µM, stronger effect = higher value.
The nature of test [16]: BT084 cell growth, single and combined drugs, ICGC_MB145, cisplatin and BGB IC40 combos (AID 1671461).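 Note: cells exposed to drugs for 96 hours; 0% = vehicle DMSO and 100% = high DMSO full killing control.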 The conditions noted are these: BT084 medulloblastoma cells, drug combinations, stronger effect = higher value.
The nature of test [17]: galactose survival enhancers in mitochondrial complex I cybrids – cell-based, galactose medium, ATP luminescence, primary screen (AID 1645843;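 active = z-score of at least 1.8 in each of two replicates, scored against plate mean and spread of sample wells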;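 note: positive z means more ATP and so rescue of galactose-driven cybrid death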). The conditions noted are these: complex I mutant cybrid cells, 72 h, stronger effect = higher value.
[18] abbreviates: measured here: BGB IC40 combination, at 0.05 µM.
Where [19] appears, read: measured here: combination with cisplatin, at 0.5 µM.
Setting [20] is: measured here: with BGB IC20 combination, at 0.5 µM.
The mark [21] stands for this setting: measured here: with cisplatin IC20 combination, at 0.5 µM.
Where [22] appears, read: measured here: combination with BGB IC40, at 0.05 µM.
Setting [23] is: measured here: combination with cisplatin, at 5 µM.

Where “and” joins values, the source holds several entries; their conditions need not be identical. Equal entries are not always repeated. Calls of active or inactive are those of the source. Cut-off read from the data, not from the text of the source, unless noted: active = inhibition above about 80%; inactive = the rest.

Take `O=P(O)(NCCCl)NCCCl`: the inhibition is -4.66% in test [1] (setting [18]); -18.6% in [1] (setting [19]); -40.3% in test [1] (single agent, at 5 µM); -42.1% (inactive) in [2] (at 0.5 µM); -36.5% in [2] (setting [20]); -44.9% in test [2] (setting [21]). The inhibition is -55% in test [2] (single agent, at 0.05 µM) and -25.3% in test [2] (single agent, at 5 µM).
On to `O=C(CCCN1CCC2(CC1)C(=O)N(CCc1ccc(N=C=S)cc1)CN2c1ccccc1)c1ccc(F)cc1`, for which the period change in test [3] is 0.03 h (inactive).
Same read-out and setting: the result for `CCN1C[C@]2(C)CC[C@H](O)[C@@]34C5C[C@@H]6[C@@H](OC)C[C@@](O)(C5[C@H]6O)[C@@H](CC23)C14` (some centres not stated) reads 0.055 h (inactive).
On the same count and under the same terms, the figure for `C[C@]12CC[C@@H](O)CC1CC[C@@H]1[C@@H]2CC[C@]2(C)C(=O)CC[C@@H]12` (some centres not stated) is 0.105 h (inactive).
The same measure, in the same setting: the figure for `CC(C)[C@@]1(NC(=O)[C@@H]2C=C3c4cccc5[nH]cc(c45)C[C@H]3N(C)C2)O[C@@]2(O)[C@@H]3CCCN3C(=O)[C@H](Cc3ccccc3)N2C1=O` is 0.465 h (inactive).
As to `COc1cc([C@@H]2c3cc4c(cc3[C@H](O)[C@H]3COC(=O)[C@H]23)OCO4)cc(OC)c1O`, the inhibition is -9.98% (inactive) and 8.43% (inactive) in test [4] (at 0.5 µM, stronger effect = higher value); -2.59% and -6.87% in [4] (measured here: combination with BGB IC20, at 0.005 µM); 7.46% and -20.3% in [4] (measured here: combination with BGB IC40, at 0.005 µM); 35.2% and -17% in [4] (setting [22]); -26% and 12.8% in [4] (measured here: combination with cisplatin, at 0.5 µM, stronger effect = higher value); 48% and 29.7% in test [4] (measured here: combination with cisplatin, at 5 µM, stronger effect = higher value). For the same molecule, the inhibition is 64.5% and 57.8% in [5] (BGB combo, at 5 µM); 76% (inactive) and 68.9% (inactive) in test [5] (at 0.5 µM); 60.1% and 62.6% in [5] (cisplatin combo, at 5 µM); 66.9% and 60.4% in test [5] (setting [20]); 69% and 58.6% in test [5] (setting [21]); 77.6% and 81.6% in test [5] (single agent, at 5 µM). The inhibition in test [6] (BGB IC20 combo, at 0.005 µM) is 12.7% and -7.66%; in [6] (BGB IC40 combo, at 0.005 µM) it was 1.81% and -7.75%; in test [6] (BGB IC40 combo, at 0.05 µM) it was 4.84% and 20.6%; in [6] (at 0.5 µM), -16.8% (inactive) and -20% (inactive); in test [6] (cisplatin combo, at 0.05 µM), 1.07% and 20.6%; in [6] (cisplatin combo, at 0.5 µM), -39.6% and -30.5%. Besides, the inhibition in test [6] (cisplatin combo, at 5 µM) was -37.8% and -5.3%; in test [6] (measured here: 5 uM single agent, at 5 µM), 0.691% and -3.02%; in test [7] (at 0.5 µM) it was 4.95% (inactive) and 4.02% (inactive); in test [7] (setting [22]), -9.68% and 4.85%; in test [7] (setting [19]), -26.6% and 18%; in test [7] (setting [23]), 44.6% and 52.8%. The inhibition in [8] (at 0.5 µM) is 70% (inactive) and 60.4% (inactive); in test [8] (measured here: with BGB IC20, at 0.5 µM), 56.9% and 41.3%; in [8] (measured here: with BGB IC20, at 5 µM), 58.2% and 51.8%; in test [8] (measured here: with cisplatin IC20, at 0.5 µM), 60.9% and 54%; in test [8] (measured here: with cisplatin IC20, at 5 µM), 70.5% and 80%; in test [8] (single agent, at 5 µM) it was 87% and 84.5%. The inhibition in test [9] (at 0.5 µM) is 57.9% (inactive) and 29.8% (inactive); in test [9] (measured here: combination with BGB at IC20, at 0.5 µM), 50.3% and 29.8%; in test [9] (measured here: combination with cisplatin at IC20, at 0.5 µM), 57.2% and 5.54%; in [10] (at 0.5 µM), 71.7% (inactive) and 69.2% (inactive); in test [10] (measured here: combo with BGB at IC20, at 0.5 µM), 61.9% and 65.3%; in test [10] (measured here: combo with cisplatin at IC20, at 0.5 µM), 71.7% and 65.8%. The inhibition in [11] (at 0.5 µM) was 44% (inactive) and 35.9% (inactive); in test [11] (measured here: inhibition with BGB combination, at 0.05 µM), -0.844% and 8.28%; in [11] (measured here: inhibition with cisplatin combination, at 0.05 µM), 0.424% and -0.759%; in test [12] (at 0.5 µM), 13.5% (inactive) and -0.16% (inactive); in test [12] (setting [19]) it was 23.7% and 7.38%; in [12] (setting [23]) it was 37.2% and 35.6%. Also, the inhibition in test [13] (at 0.5 µM) is 56.1% (inactive) and 45.1% (inactive); in test [13] (measured here: BGB combination, at 0.5 µM) it was 36% and 23.1%; in [13] (measured here: BGB combination, at 5 µM) it was 45.8% and 43.9%; in test [13] (measured here: cisplatin combination, at 0.5 µM), 63.1% and 44.6%; in test [13] (measured here: cisplatin combination, at 5 µM), 70.8% and 69%; in [14] (BGB combination, concentration series, at 5 µM), 55.3% and 54.8%. The inhibition in [14] (at 0.5 µM) was 51.6% (inactive) and 46.7% (inactive); in test [14] (cisplatin combination, concentration series, at 5 µM), 64.1% and 63.1%; in test [15] it was 69.7% (inactive) and 62.4% (inactive); in test [15] (measured here: combo with BGB IC20), 66.6% and 57.1%; in test [15] (measured here: combo with cisplatin IC20) it was 62.5% and 52.4%; in test [16] (at 0.5 µM), 23.1% (inactive) and 7.97% (inactive). Further, the inhibition is -0.605% and 4.61% in [16] (cisplatin combination, at 0.5 µM); 43.4% and 22.5% in test [16] (cisplatin combination, at 5 µM); 7.15% and -9.48% in test [16] (measured here: BGB IC40 combination 0.05 uM, at 0.05 µM); 73.2% and 24.9% in test [16] (single agent, at 5 µM); 6.51% (inactive) and -0.09% (inactive) in test [1] (at 0.5 µM); 39.6% and 46.7% in test [1] (cisplatin combo, at 5 µM). The inhibition is -8.85% and -7.39% in test [1] (setting [18]); 22% and 15.3% in test [1] (setting [19]); 43.2% and -3.33% in test [1] (single agent, at 5 µM); 56.5% (inactive) and 47% (inactive) in test [2] (at 0.5 µM); 55% and 43.8% in test [2] (setting [20]); 57.3% and 48.6% in [2] (setting [21]). In addition, the inhibition in test [2] (single agent, at 0.05 µM) was -5.66% and 32.2%; in test [2] (single agent, at 5 µM) it was 83% and 76.2%.
For `CC(CCCC(C)(C)O)NC(C)Cc1ccccc1F` (configuration not stated), the z-score in [17] was -0.515 (inactive).
The same measure, in the same setting: the figure for `O=c1c2cc(F)ccc2ncn1Cc1cn2ccccc2n1` is 0.245 (inactive).

Values taken from PubChem BioAssay.
